Among the data in PubChem BioAssay (NCI) are growth values, retold here.

About 83,000 compounds went through this panel and 20% of them were active in at least one assay; those are over-represented in the sample as a whole.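 The endpoint reported here, percent growth, reads 100 for growth as untreated, 0 for no net growth and -100 for all cells dead.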 The source made the active and inactive calls. The calls were made as follows: active = growth percent below 10; inactive = the rest.

In the first assay the test system is HOP-92 NSCLC. Nature of the assay: NCI-60 one-dose screen, 48 h (100 = growth as untreated, 0 = no growth, -100 = all killed). The note with it: 10 µM unless noted.
For `Nc1ccc2c(c1)C(=O)NC2=O`, the growth is 151% (inactive).
For `CC(C)[C@@H]1CC[C@]2(C(=O)NCCCCN=C(N)N)CC[C@]3(C)[C@H](CC[C@@H]4[C@@]5(C)CCC(=O)C(C)(C)[C@@H]5CC[C@]43C)[C@@H]12`, the growth was 57.6% (inactive).
Same read-out and setting: to `CCc1ccccc1NC(=O)c1sc2nc3c(cc2c1N)C(=O)CCC3` belongs 84.8% (inactive); to `O=C1c2c[n+](Cc3ccccc3)ccc2-c2nc3ccccc3c3ccnc1c23`, -45.4% (active).
For `CCN(C(=O)CN1CCN(c2cc3c(cc2F)c(=O)c(C(=O)O)cn3CC)CC1)c1nc(-c2ccccc2)cs1`, the growth was -31.8% (active).
As to `O=C(Nc1ccc(F)cc1)Nc1ccc(CCO)cc1`, the growth is 103% (inactive).
With `CCCNc1nc(SC)nc(-c2cccc(N)c2)c1C#N`, the growth was 80.5% (inactive).
On to `CC/C(=C(\c1ccc(O)cc1)c1ccc(OCCN(C)CCN(C)C(=O)CCCCC(=O)c2c(C)[nH]c(/C=C3\N=C(c4ccc[nH]4)C=C3OC)c2C)cc1)c1ccccc1`, for which the growth is 63.4% (inactive).
The same measure, in the same setting: the figure for `c1c2c(cc3c1OCO3)Cc1cc3c(cc1Cc1cc4c(cc1C2)OCO4)OCO3` is 96.7% (inactive); for `C(=N\Nc1nnn(Cc2ccccc2)n1)/c1ccccc1` it is 87.2% (inactive).
On the same count and under the same terms, to `NS(=O)(=O)N(c1cc(C(F)(F)F)cc(C(F)(F)F)c1)C1CCN(Cc2ccc(F)cc2)CC1` belongs 34.9% (inactive); to `CC(=O)Oc1cc2cnc3c4cc(OC(C)=O)c(OC(C)=O)cc4ccc3c2cc1OC(C)=O`, 18.6% (inactive); to `O=C1C=CC(Nc2ccccc2[N+](=O)[O-])C1Nc1ccccc1[N+](=O)[O-]` (centres undefined), -56.5% (active).
For the compound `O=C(COCc1c(-c2ccccc2)no[n+]1[O-])Nc1ccc(C(=O)/C=C/c2ccc3c(c2)OCO3)cc1`, the growth was 73.2% (inactive).
With `CCOC(=O)c1c2c(n3ccc(NC(=O)CCN4CCOCC4)cc13)C(=O)c1ncccc1C2=O`, the growth was 45.1% (inactive).
As to `COc1cc2c(=O)n(CC3CCCCC3)c3c4cc[nH]c4ncc3c2cc1OC`, the growth is 1.65% (active).
With `COc1ccc(-c2cc(=O)[nH]c3c(OC)c4ccccc4c(OC)c23)cc1`, the growth was 73.9% (inactive).
On the same count and under the same terms, the figure for `Cn1c(=O)c2[nH]c(C(O)C(O)C(O)C(O)CO)nc2n(C)c1=O` (centres undefined) is 109% (inactive); for `C=C1CCC2C3(C)COC(c4ccc(OC)cc4Br)OC3CCC2(C)C1/C=C/C1=CCOC1=O` (centres undefined) it is 84.8% (inactive).
The same measure, in the same setting: to `COc1ccc(-c2cn3c(ccc4ccccc43)n2)cc1` belongs 92.1% (inactive).
Still for that read-out and setting: to `Cc1ccc(Nc2c(C(N)=O)cnc3ccc(-c4csc(N)n4)cc23)cc1` belongs 90.2% (inactive); to `CCN(CC)CC#CCOC(=O)[C@]1(C)CCC[C@@]2(C)[C@H]1CC(C=O)=C1C=C(C(C)C)CC[C@@H]12`, 44.8% (inactive).
With `CCCCCCCCCCCCS(=O)CC(C)O` (centres undefined), the growth was 90.2% (inactive).
`c1ccc2sc(SCCCn3ccnc3)nc2c1`: the growth is 78.9% (inactive).
`CCCCCCCCCCCCCCCCCCNC(=O)[C@H]1CSC(c2ccc(OC)c(F)c2)N1` (some centres undefined): the growth was 37.8% (inactive).
Still for that read-out and setting: to `O=C(/C=C\c1cccc([N+](=O)[O-])c1)c1ccccc1` belongs -27% (active).

The test system of the next assay is NCI-H522 lung. Described as above. The conditions noted are these: 10 µM unless noted.
Turning to `O=C1c2cc3c(cc2-c2c1c1cc(Cl)c(Cl)cc1c(=O)n2CCCn1ccnc1)OCO3`, the growth was 1.51% (active).
For the compound `CCCCCCCCOC(=O)CC[C@@H](C)[C@H]1CC[C@H]2[C@@H]3[C@H](OC(=O)CCN)C[C@@H]4C[C@H](OC(=O)CCN)CC[C@]4(C)[C@H]3C[C@H](OC(=O)CCN)[C@]12C`, the growth was 10.8% (inactive).
The same measure, in the same setting: the figure for `COc1ccc(-c2cnoc2-c2cc(OC)c3c(c2)OCCO3)cc1` is -39.1% (active).
As to `Cc1nn(-c2ccccc2)c2nc(C)n(-c3ccc(Br)cc3)c(=O)c12`, the growth was -14.1% (active).
Still for that read-out and setting: the figure for `CCN(CC)CC(C)(C)C(=O)/C=C/c1ccccc1` is 60.6% (inactive); for `Cc1ccc2cnc(N)c(C#Cc3cncc(C(=O)Nc4ccc(CN5CCN(C)CC5)c(C(F)(F)F)c4)c3)c2c1` it is -71% (active); for `C[C@H](CCC(=O)O)[C@H]1CC[C@H]2[C@@H]3CC[C@@H]4/C(=C\c5ccco5)C(=O)/C(=C\c5ccco5)C[C@]4(C)[C@H]3CC[C@]12C` it is 37.3% (inactive).
On the same count and under the same terms, to `COc1ccc(-c2cc(-c3ccc(N(C)C)cc3)nc(NC(=O)c3ccncc3)n2)cc1` belongs 90.7% (inactive).
Still for that read-out and setting: to `COc1ccc2c(c1)C(=O)/C(=C/c1cccc(OCC(=O)Nc3nc4c(s3)CCCC4)c1)O2` belongs -50.3% (active); to `Cc1nc2sc(C(=O)Nc3cccc4c3OCCO4)c(N)c2cc1C(C)O` (centres undefined), -29.3% (active).
`CCCCCCNC(=O)Oc1ccc(/C(=C(\C)c2ccccc2)c2ccc(OCCN(CC)CC)cc2)cc1`: the growth was 47.8% (inactive).
In the case of `O=[N+]([O-])c1c(F)cccc1Nc1cccc(F)c1`, the growth was 92% (inactive).
Turning to `Nc1ccc2c(c1)C(=O)NC2=O`, the growth is 99.3% (inactive).
For `CC(C)[C@@H]1CC[C@]2(C(=O)NCCCCN=C(N)N)CC[C@]3(C)[C@H](CC[C@@H]4[C@@]5(C)CCC(=O)C(C)(C)[C@@H]5CC[C@]43C)[C@@H]12`, the growth is 19.5% (inactive).
On to `CCc1ccccc1NC(=O)c1sc2nc3c(cc2c1N)C(=O)CCC3`, for which the growth is -11.6% (active).
The same measure, in the same setting: to `O=C1c2c[n+](Cc3ccccc3)ccc2-c2nc3ccccc3c3ccnc1c23` belongs -66.3% (active); to `CCN(C(=O)CN1CCN(c2cc3c(cc2F)c(=O)c(C(=O)O)cn3CC)CC1)c1nc(-c2ccccc2)cs1`, -15.4% (active).
Still for that read-out and setting: the figure for `O=C(Nc1ccc(F)cc1)Nc1ccc(CCO)cc1` is 93.8% (inactive).
Take `CCCNc1nc(SC)nc(-c2cccc(N)c2)c1C#N`: the growth was 92.9% (inactive).
On to `CC/C(=C(\c1ccc(O)cc1)c1ccc(OCCN(C)CCN(C)C(=O)CCCCC(=O)c2c(C)[nH]c(/C=C3\N=C(c4ccc[nH]4)C=C3OC)c2C)cc1)c1ccccc1`, for which the growth was 84.3% (inactive).
Take `c1c2c(cc3c1OCO3)Cc1cc3c(cc1Cc1cc4c(cc1C2)OCO4)OCO3`: the growth was 94.2% (inactive).
With `C(=N\Nc1nnn(Cc2ccccc2)n1)/c1ccccc1`, the growth was 29.2% (inactive).
Take `NS(=O)(=O)N(c1cc(C(F)(F)F)cc(C(F)(F)F)c1)C1CCN(Cc2ccc(F)cc2)CC1`: the growth was 43.2% (inactive).
Still for that read-out and setting: the figure for `CC(=O)Oc1cc2cnc3c4cc(OC(C)=O)c(OC(C)=O)cc4ccc3c2cc1OC(C)=O` is -28.8% (active); for `O=C1C=CC(Nc2ccccc2[N+](=O)[O-])C1Nc1ccccc1[N+](=O)[O-]` (centres undefined) it is -90.1% (active).
Same read-out and setting: to `O=C(COCc1c(-c2ccccc2)no[n+]1[O-])Nc1ccc(C(=O)/C=C/c2ccc3c(c2)OCO3)cc1` belongs 140% (inactive).
The same measure, in the same setting: to `CCOC(=O)c1c2c(n3ccc(NC(=O)CCN4CCOCC4)cc13)C(=O)c1ncccc1C2=O` belongs -20.5% (active); to `COc1cc2c(=O)n(CC3CCCCC3)c3c4cc[nH]c4ncc3c2cc1OC`, 35.1% (inactive).
As for `COc1ccc(-c2cc(=O)[nH]c3c(OC)c4ccccc4c(OC)c23)cc1`, the growth is -17.2% (active).
On the same count and under the same terms, to `Cn1c(=O)c2[nH]c(C(O)C(O)C(O)C(O)CO)nc2n(C)c1=O` (centres undefined) belongs 86.7% (inactive); to `C=C1CCC2C3(C)COC(c4ccc(OC)cc4Br)OC3CCC2(C)C1/C=C/C1=CCOC1=O` (centres undefined), 63.8% (inactive); to `COc1ccc(-c2cn3c(ccc4ccccc43)n2)cc1`, 87.5% (inactive).
Still for that read-out and setting: to `Cc1ccc(Nc2c(C(N)=O)cnc3ccc(-c4csc(N)n4)cc23)cc1` belongs 101% (inactive); to `CCN(CC)CC#CCOC(=O)[C@]1(C)CCC[C@@]2(C)[C@H]1CC(C=O)=C1C=C(C(C)C)CC[C@@H]12`, 53.3% (inactive); to `CCCCCCCCCCCCS(=O)CC(C)O` (centres undefined), 95.3% (inactive).
On to `c1ccc2sc(SCCCn3ccnc3)nc2c1`, for which the growth is 50.4% (inactive).
For the compound `CCCCCCCCCCCCCCCCCCNC(=O)[C@H]1CSC(c2ccc(OC)c(F)c2)N1` (some centres undefined), the growth is 56.7% (inactive).
For `O=C(/C=C\c1cccc([N+](=O)[O-])c1)c1ccccc1`, the growth was -5.55% (active).
